Measurements as given in PubChem BioAssay (NCI).
The panel holds about 79,000 compounds, 15% with a hit somewhere; the sample as a whole holds those more often. A number with no mark means an inactive call. Calls of active or inactive are those of the source. No stated cut-off is given here; in the data, active means growth inhibition above about 70%; inactive means the rest.

Columns and labels:
[1] = NCI Yeast Anticancer Drug Screen. Data for the rad50 strain (AID 155);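 further: 0% = growth of vehicle-only cultures of the same strain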; details: S. cerevisiae rad50 strain growth inhibition; at 50.0 µM; hits give high values
Summary of the method: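 Vehicle-treated cultures provide the reference for the growth inhibition reported for compound-exposed, repair-deficient yeast.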

[2] = NCI Yeast Anticancer Drug Screen. Data for the mec2-1 strain (AID 157); details: S. cerevisiae mec2-1 strain, at 50.0 µM, hits give high values
Summary of the method: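 Test agents were screened against the mec2-1 yeast strain, with defined DNA repair or cell cycle alteration. Growth was scored as inhibition against vehicle-only controls.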

[3] = NCI Yeast Anticancer Drug Screen. Data for the sgs1 mgt1 strain (AID 161);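 further: 0% = growth of cultures given vehicle only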; details: S. cerevisiae sgs1 mgt1 strain, at 50.0 µM, hits give high values
Summary of the method: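 Read-out: growth inhibition vs vehicle controls. Cells: mutant yeast strain deficient in DNA damage repair.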

[4] = NCI Yeast Anticancer Drug Screen. Data for the cln2 rad14 strain (AID 165);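 further: 0% = growth equal to vehicle treated cultures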; details: S. cerevisiae cln2 rad14 strain, at 50.0 µM, hits give high values
Summary of the method: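 Growth of compound-exposed yeast (cln2 rad14 genotype) measured and expressed as inhibition relative to vehicle.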

[5] = NCI Yeast Anticancer Drug Screen. Data for the bub3 strain (AID 167); details: S. cerevisiae bub3 mutant strain, at 50.0 µM, hits give high values
Summary of the method: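 Mutant yeast screening strain plus compound; vehicle-treated cultures serve as the 0% inhibition reference.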

[6] = NCI Yeast Anticancer Drug Screen. Data for the mlh1 rad18 strain (AID 175); details: S. cerevisiae mlh1 rad18 strain growth inhibition; at 50.0 µM; hits give high values
Summary of the method: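 In this whole-cell yeast screen, a strain with altered DNA damage repair is challenged with compound, and its growth is measured against matched vehicle-treated controls.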

| SMILES | growth inhibition [1] | growth inhibition [2] [%] | growth inhibition [3] [%] | growth inhibition [4] [%] | growth inhibition [5] [%] | growth inhibition [6] [%] |
| --- | --- | --- | --- | --- | --- | --- |
| Cc1[nH]nc(C(=O)O)c1N | -18.2% | -20.6 | -14.6 | -16.1 | -13.4 | -7.2 |
| CC1=NN2C(=O)CSC2=NC(C)(C)C1 | -5.35% | -12.8 | 7.45 | 25.9 | -5.75 | -9.95 |
| Cc1cc(C(F)(F)F)nc2nc3ccccc3n12 | 6.55% | -18.9 | -0.15 | -3.7 | -29.7 | 6.2 |
| O=C1C=CC2C=CC1C=C2 | -1.55% | 14.8 | 23.2 | 1.15 | -7.7 | 11.7 |
| O=c1[nH]c2c([N+](=O)[O-])cc(Cl)cc2nc1/C=C(\O)c1cccnc1 | 18.4% | 0.7 | 33.8 | 36.2 | 4.25 | 45.1 |
| O=C(Nc1nc(C23CC4CC(CC(C4)C2)C3)cs1)c1cc2ccccc2oc1=O | -1.45% | -26.5 | -3.45 | -30.4 | -23.9 | -17.4 |
| OCC(O)COc1ccccc1F (stereo not given) | 11.5% | -6.35 | -11.2 | -13.2 | -7.5 | 10.8 |
| COc1ccc(N2C(=O)C3c4[nH]c5ccccc5c4C4CCCCCCCCCC4C3C2=O)cc1 (stereo not given) | -6.15% | -25.9 | 0 | -39.6 | -15.3 | -30.2 |
| Cc1oc2nc(N(C)C)nc(NN)c2c1C | 10.1% | 5.55 | -4.55 | -0.75 | 10.2 | -13.8 |
| c1ccc(-c2oc3ccc4ccccc4c3c2-c2ccc(OCCN3CCCC3)cc2)cc1 | 75.8% (active) | 58.4 | 66.8 | 61.2 | 51.4 | 61.5 |
| Cc1cc(Cl)ccc1NC(=O)CCCC(=O)C1CCC/C1=N\NC(=O)CC#N (stereo not given) | -33.2% | 9.7 | -7.25 | 8.95 | 5.7 | -12.3 |
| CC1(Br)CP(=O)(c2ccccc2)CC1Br (stereo not given) | -9.2% | -11.9 | 9.5 | -24.4 | 21.1 | -6 |
| O=C(O)Cc1ccccc1Cl | 24.4% | 32.1 | 6.55 | -23.9 | 14.8 | 17.9 |
| CC(C)CCNCCC(C)C | 35.7% | 25.1 | -2.85 | -36.3 | -14.9 | 21.9 |
| Cc1c(C)c(O)c2c(c1C)C(C)C(=O)OC2=O (stereo not given) | 1.2% | -37.8 | -13.2 | 10 | -19.3 | -0.15 |
| O=C1CCCC/C1=C\c1ccc([N+](=O)[O-])cc1 | 28.4% | 27.9 | 29.4 | 10.1 | 21.8 | 40.4 |
| Cc1cccc(C)c1NC(=O)/C(=N/NC(N)=S)C(C)C(=O)c1ccc(Cl)cc1 (stereo not given) | 12.6% | 6.35 | 19.6 | 13.3 | 4.5 | 22.3 |
| Cc1ccc(S(=O)(=O)OCC2(COS(=O)(=O)c3ccc(C)cc3)CCC2)cc1 | -7.8% | -7.75 | 0.25 | -8.95 | 16 | -15 |
| C[Si](C)(COC(N)=O)Cc1ccccc1 | -28.1% | -12.6 | -15.5 | -1.2 | -10.6 | -32 |
| O=C(O)c1[nH]c2c(=O)[nH]c(=O)[nH]c2c1Br | 5.25% | -2.8 | -15.9 | -4.35 | 2.15 | 15 |
